# Assay results from PubChem BioAssay (EPA / NIEHS).
# Calls of active or inactive are those of the source. How the source made its calls: active means hit-call score of the fitted dose curve at least 0.9, where 1 is the maximum; inactive means score below 0.9.
# What was measured:
# [1] = ATG_CRE_CIS: Attagene CIS-FACTORIAL HepG2 Assay for human cAMP Responsive Element (CRE) binding protein 3 (AID 2282926); settings: HepG2 CRE cis-reporter, Attagene multiplexed mRNA; actives raise or lower the signal
# In short: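 Multiplexed transcription-unit reporters transfected into HepG2; 24 h dosing; RT-PCR/capillary electrophoresis fluorescence read-out; bidirectional fit vs DMSO.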
# [2] = molecular target: CCAAT/enhancer-binding protein beta (Homo sapiens) (UniProt P17676); test: ATG_C_EBP_CIS: Attagene CIS-FACTORIAL HepG2 Assay for human CCAAT/Enhancer Binding Protein (C/EBP) beta (AID 2282927); settings: HepG2 Attagene cis-factorial transcription factor reporter; actives raise or lower the signal
# In short: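 HepG2 transiently transfected with multiplexed reporter units under cis-regulatory promoters reporting endogenous C/EBPb activity. After 24 h exposure, reporter mRNA assayed by RT-PCR, fluorescent labelling, HpaI digestion and capillary electrophoresis; bidirectional fitting versus DMSO.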
# [3] = ATG_CMV_CIS: Attagene CIS-FACTORIAL HepG2 Assay for human CMV (Internal Marker) (AID 2282928); settings: HepG2 CMV promoter reporter, transcription factor profiling; actives raise or lower the signal;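 further: endpoint acts as a background internal control marker rather than a target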
# In short: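 Endogenous transcription factor activity read in HepG2 via transfected cis-promoter reporter units. After 24 h dosing, reporter mRNA measured by RT-PCR/capillary electrophoresis; gain or loss of signal fit relative to DMSO.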
# [4] = ATG_DR4_LXR_CIS: Attagene CIS-FACTORIAL HepG2 Assay for human Liver X Receptor (LXR), DR4 submotif (AID 2282929); settings: HepG2 Attagene DR4 cis-reporter, mRNA transcription; actives raise or lower the signal
# In short: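 Measures endogenous transcription factor activity via a DR4-driven reporter transcript in human HepG2 cells. Compounds incubated 24 h; mRNA quantified by RT-PCR and capillary electrophoresis, analysed as gain or loss of signal versus DMSO.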
# [5] = molecular target: Aryl hydrocarbon receptor (Homo sapiens) (UniProt P35869); test: ATG_Ahr_CIS: Attagene CIS-FACTORIAL HepG2 Assay for human Aryl Hydrocarbon Receptor (Ahr) (AID 2282930); settings: HepG2 AhR cis-factorial reporter transcription; actives raise or lower the signal
# In short: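 HepG2 cells transiently transfected with cis-element-driven multiplexed reporter units; endogenous AhR activity read as reporter mRNA 24 h after dosing, via RT-PCR, 6-FAM labelling, HpaI digestion and capillary electrophoresis. Bidirectional fit relative to DMSO.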
# [6] = ATG_AP_1_CIS: Attagene CIS-FACTORIAL HepG2 Assay for human Activator Protein 1 (AP-1) (AID 2282931); settings: HepG2 Attagene cis-factorial AP-1 reporter mRNA; actives raise or lower the signal
# In short: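 Bidirectional concentration-response fitting against DMSO controls. Underlying signal: reporter mRNA from cis-promoter constructs in transiently transfected HepG2, measured after 24 h by RT-PCR and capillary electrophoresis.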
# [7] = ATG_AP_2_CIS: Attagene CIS-FACTORIAL HepG2 Assay for human Activator Protein 2 (AP-2) (AID 2282932); settings: HepG2 AP-2 cis-reporter, Attagene transcription factor profiling; actives raise or lower the signal
# In short: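 HepG2 cells transiently transfected with cis-element reporter units and exposed for 24 h. Reporter mRNA measured by RT-PCR, FAM labelling, HpaI digestion and capillary electrophoresis. Changes in either direction fitted relative to DMSO.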
# [8] = ATG_BRE_CIS: Attagene CIS-FACTORIAL HepG2 Assay for human Bone Morphogenetic Protein (BMP) Response Element (BRE) (AID 2282933); settings: HepG2 BMP response element reporter, Attagene transcription factor profiling; actives raise or lower the signal
# In short: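 Multiplexed cis-reporter assay, HepG2, 24 h exposure. mRNA from reporter units quantified via RT-PCR/CE; DMSO baseline; bidirectional curve fit.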
# [9] = molecular target: Retinoic acid receptor alpha (Homo sapiens) (UniProt P10276); test: ATG_DR5_RAR_CIS: Attagene CIS-FACTORIAL HepG2 Assay for human Retinoic Acid Receptor Alpha (RARE), DR5 submotif (AID 2282934); settings: HepG2 Attagene cis-factorial RARE DR5 reporter, mRNA; actives raise or lower the signal;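 on AC50: reporter responds to endogenous RAR alpha beta and gamma in HepG2 not RARA alone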
# In short: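 HepG2 cells transiently transfected with multiplexed reporter units; DR5 cis-element drives reporter through endogenous transcription factors. After 24 h dosing, reporter mRNA quantified by RT-PCR, fluorescent labeling, HpaI digestion and capillary electrophoresis; bidirectional fitting versus DMSO.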
# [10] = molecular target: Transcription factor E2F1 (Homo sapiens) (UniProt Q01094); test: ATG_E2F_CIS: Attagene CIS-FACTORIAL HepG2 Assay for human E2F Transcription Factor 1 (AID 2282935); settings: HepG2 Attagene cis-reporter, E2F reporter RNA transcripts; actives raise or lower the signal
# In short: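 Endogenous E2F1 activity read through cis-promoter reporter units transfected into HepG2. After 24 h compound treatment, reporter mRNA measured by RT-PCR, HpaI digestion and capillary electrophoresis. Bidirectional fit versus DMSO.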
# [11] = ATG_E_Box_CIS: Attagene CIS-FACTORIAL HepG2 Assay for human Enhancer Box (E-box) (AID 2282936); settings: HepG2 E-box cis-reporter transcription, actives raise or lower the signal
# In short: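 HepG2 cells transiently transfected with multiplexed cis-element reporter units, dosed 24 h; reporter mRNA quantified by RT-PCR, 6-FAM labelling, HpaI digestion and capillary electrophoresis. E-box (USF1) signal fitted bidirectionally vs DMSO.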
# [12] = ATG_EGR_CIS: Attagene CIS-FACTORIAL HepG2 Assay for human Early Growth Response 1 (EGR1) (AID 2282938); settings: HepG2 Attagene CIS-FACTORIAL EGR reporter mRNA; actives raise or lower the signal
# In short: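 Cell-based multiplex transcription assay: HepG2 carrying transfected cis-element reporter units, 24 h chemical treatment. Fluorescence from capillary electrophoresis of RT-PCR products gives mRNA levels; fitting is bidirectional relative to DMSO.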
# [13] = ATG_M_19_CIS: Attagene CIS-FACTORIAL HepG2 Assay for M19 Transcription Factor (Internal Marker) (AID 2282939); settings: HepG2 Attagene CIS-FACTORIAL M19 internal marker reporter; actives raise or lower the signal
# In short: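 Signals come from fluorescence of labelled reporter-specific PCR fragments resolved by capillary electrophoresis, following 24 h treatment of HepG2 cells transfected with cis-promoter reporter units; activity was fitted in both directions relative to DMSO.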
# [14] = ATG_Ets_CIS: Attagene CIS-FACTORIAL HepG2 Assay for human Erythroblast Transformation Specific (ETS) (AID 2282941); settings: HepG2 ETS cis-reporter transcription, actives raise or lower the signal
# In short: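 Steps: transfect HepG2 with multiple reporter units; treat compound 24 h; isolate RNA, DNase-treat, reverse-transcribe; PCR-amplify, label with 6-FAM, digest with HpaI; separate by capillary electrophoresis. Activity fitted both directions versus DMSO.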
# [15] = ATG_FoxO_CIS: Attagene CIS-FACTORIAL HepG2 Assay for human Forkhead box O (FoxO) (AID 2282943); settings: HepG2 Attagene cis-reporter, FoxO element, mRNA; actives raise or lower the signal
# In short: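 HepG2 cells transiently transfected with cis-element-driven reporter units report endogenous FoxO activity. After 24 h chemical exposure, reporter mRNA quantified by RT-PCR, fluorescent labeling, HpaI digestion and capillary electrophoresis; bidirectional fit versus DMSO.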
# [16] = ATG_GATA_CIS: Attagene CIS-FACTORIAL HepG2 Assay for human GATA Binding Protein (AID 2282944); settings: HepG2 GATA cis-element reporter, Attagene multiplex mRNA; actives raise or lower the signal
# In short: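 After transfecting HepG2 cells with multiple cis-regulated reporter units, chemicals are dosed for 24 h; isolated RNA undergoes RT-PCR and fluorescent labeling before capillary electrophoresis, with activity expressed against DMSO.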
# [17] = ATG_GLI_CIS: Attagene CIS-FACTORIAL HepG2 Assay for human Zinc Finger Protein GLI1 (AID 2282945); settings: HepG2, Attagene cis-factorial reporter mRNA, GLI element; actives raise or lower the signal
# In short: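 Transiently transfected HepG2 cells report endogenous transcription factor activity via cis-element-driven reporter units. After 24 h compound exposure, reporter mRNA was measured by RT-PCR with capillary electrophoresis; bidirectional fitting against DMSO baseline.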
# [18] = ATG_ERE_CIS: Attagene CIS-FACTORIAL HepG2 Assay for Estrogen Response Element (ERE) (AID 2282940); settings: HepG2 ERE cis-reporter, Attagene RNA transcript; actives raise or lower the signal
# In short: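 Fluorescence of capillary-separated, FAM-labelled reporter cDNA fragments indicates reporter mRNA levels in HepG2 cells exposed to chemicals for 24 h. Transient transfection with cis-regulated units; data fitted in both directions against DMSO.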
# [19] = ATG_M_61_CIS: Attagene CIS-FACTORIAL HepG2 Assay for M61 Transcription Factor (Internal Marker) (AID 2282937); settings: HepG2 Attagene CIS-FACTORIAL M61 internal marker reporter; actives raise or lower the signal
# In short: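 Fluorescence from labelled cDNA fragments, separated by capillary electrophoresis, quantifies reporter induction. HepG2 cells bearing transiently transfected cis-promoter MRTUs were incubated with test chemical for 24 h; DMSO defined baseline for gain/loss fitting.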
# [20] = molecular target: Hepatocyte nuclear factor 3-beta (Homo sapiens) (UniProt Q9Y261); test: ATG_FoxA2_CIS: Attagene CIS-FACTORIAL HepG2 Assay for human Forkhead box A2 (FOXA2) (AID 2282942); settings: HepG2 cis-reporter transcription factor activity, 24 h; actives raise or lower the signal
# In short: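 In transiently transfected human HepG2 cells, promoter-driven reporter mRNA levels after 24 h chemical exposure are determined via RT-PCR with capillary electrophoresis. DMSO serves as baseline for bidirectional fitting.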
# Sequence of Aryl hydrocarbon receptor (Homo sapiens) (P35869 whole entry, looked up): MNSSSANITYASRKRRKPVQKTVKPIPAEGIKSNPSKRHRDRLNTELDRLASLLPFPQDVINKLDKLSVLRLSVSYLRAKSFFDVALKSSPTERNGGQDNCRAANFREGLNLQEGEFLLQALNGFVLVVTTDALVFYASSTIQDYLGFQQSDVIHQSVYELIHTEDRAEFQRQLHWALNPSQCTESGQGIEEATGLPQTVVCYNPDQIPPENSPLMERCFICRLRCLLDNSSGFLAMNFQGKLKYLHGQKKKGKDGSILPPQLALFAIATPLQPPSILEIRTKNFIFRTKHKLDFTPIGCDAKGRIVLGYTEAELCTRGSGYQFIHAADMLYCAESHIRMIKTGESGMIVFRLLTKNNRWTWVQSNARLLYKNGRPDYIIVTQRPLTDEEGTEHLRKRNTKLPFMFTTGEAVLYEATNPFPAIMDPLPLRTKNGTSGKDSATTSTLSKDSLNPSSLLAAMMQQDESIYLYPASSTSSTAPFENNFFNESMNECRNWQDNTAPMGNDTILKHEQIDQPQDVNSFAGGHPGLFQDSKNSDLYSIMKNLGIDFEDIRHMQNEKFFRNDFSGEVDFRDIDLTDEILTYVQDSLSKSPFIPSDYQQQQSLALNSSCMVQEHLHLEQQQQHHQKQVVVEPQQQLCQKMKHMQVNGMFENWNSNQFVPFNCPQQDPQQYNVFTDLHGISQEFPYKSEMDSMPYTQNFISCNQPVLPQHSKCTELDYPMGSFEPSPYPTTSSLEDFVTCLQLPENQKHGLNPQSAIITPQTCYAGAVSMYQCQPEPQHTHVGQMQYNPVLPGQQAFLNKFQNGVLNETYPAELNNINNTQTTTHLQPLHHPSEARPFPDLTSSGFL
# Sequence of CCAAT/enhancer-binding protein beta (Homo sapiens) (P17676 whole entry, looked up): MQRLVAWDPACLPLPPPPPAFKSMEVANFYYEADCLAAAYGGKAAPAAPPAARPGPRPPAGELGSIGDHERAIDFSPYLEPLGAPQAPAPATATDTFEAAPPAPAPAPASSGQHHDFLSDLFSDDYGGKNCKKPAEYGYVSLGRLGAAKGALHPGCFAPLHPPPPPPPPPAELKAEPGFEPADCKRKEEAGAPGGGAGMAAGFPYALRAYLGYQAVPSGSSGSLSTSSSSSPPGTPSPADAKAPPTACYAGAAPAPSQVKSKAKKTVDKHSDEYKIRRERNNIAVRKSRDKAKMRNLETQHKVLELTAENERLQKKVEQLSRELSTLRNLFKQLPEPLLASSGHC
# Sequence of Hepatocyte nuclear factor 3-beta (Homo sapiens) (Q9Y261 whole entry, looked up): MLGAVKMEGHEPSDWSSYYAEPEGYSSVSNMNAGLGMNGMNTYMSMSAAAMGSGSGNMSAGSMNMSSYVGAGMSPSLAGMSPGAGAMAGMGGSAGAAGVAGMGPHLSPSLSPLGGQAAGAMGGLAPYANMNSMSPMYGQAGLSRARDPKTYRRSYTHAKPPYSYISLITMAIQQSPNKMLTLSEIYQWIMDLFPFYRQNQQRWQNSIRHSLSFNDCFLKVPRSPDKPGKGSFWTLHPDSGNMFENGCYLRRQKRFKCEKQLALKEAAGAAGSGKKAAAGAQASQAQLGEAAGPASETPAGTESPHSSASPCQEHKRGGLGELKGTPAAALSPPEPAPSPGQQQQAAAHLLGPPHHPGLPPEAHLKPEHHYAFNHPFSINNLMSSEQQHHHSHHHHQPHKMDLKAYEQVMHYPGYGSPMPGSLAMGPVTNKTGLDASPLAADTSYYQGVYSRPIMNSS
# Sequence of Retinoic acid receptor alpha (Homo sapiens) (P10276 whole entry, looked up): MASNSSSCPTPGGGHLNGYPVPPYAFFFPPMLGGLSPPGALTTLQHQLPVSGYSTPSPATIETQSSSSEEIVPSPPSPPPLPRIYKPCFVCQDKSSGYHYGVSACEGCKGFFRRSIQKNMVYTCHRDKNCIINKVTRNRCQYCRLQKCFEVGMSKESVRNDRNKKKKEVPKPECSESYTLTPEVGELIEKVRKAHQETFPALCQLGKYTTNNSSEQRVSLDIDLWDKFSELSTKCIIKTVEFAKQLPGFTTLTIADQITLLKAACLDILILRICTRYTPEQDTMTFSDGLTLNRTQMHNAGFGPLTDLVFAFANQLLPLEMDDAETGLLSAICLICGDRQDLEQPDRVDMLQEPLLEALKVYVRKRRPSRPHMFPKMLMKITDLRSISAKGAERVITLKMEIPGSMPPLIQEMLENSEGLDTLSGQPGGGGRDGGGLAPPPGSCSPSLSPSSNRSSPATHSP
# Sequence of Transcription factor E2F1 (Homo sapiens) (Q01094 whole entry, looked up): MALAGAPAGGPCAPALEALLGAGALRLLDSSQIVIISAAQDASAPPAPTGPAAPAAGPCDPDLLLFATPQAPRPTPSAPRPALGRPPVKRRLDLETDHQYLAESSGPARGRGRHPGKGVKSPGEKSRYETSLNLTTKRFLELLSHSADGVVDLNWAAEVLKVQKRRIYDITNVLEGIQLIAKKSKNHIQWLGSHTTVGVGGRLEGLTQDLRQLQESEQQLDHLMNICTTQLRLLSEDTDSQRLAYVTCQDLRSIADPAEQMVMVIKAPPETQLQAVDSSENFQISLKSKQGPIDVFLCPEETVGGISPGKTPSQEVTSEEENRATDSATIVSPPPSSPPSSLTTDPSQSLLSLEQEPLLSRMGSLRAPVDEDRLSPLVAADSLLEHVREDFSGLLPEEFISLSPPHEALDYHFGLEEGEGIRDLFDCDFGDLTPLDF
smiles,measurement,setting,value
CC(C)=CCCC(C)CC(=O)O (stereo not given),outcome,[1],inactive
same,outcome,[2],inactive
same,outcome,[3],inactive
same,outcome,[4],inactive
same,outcome,[5],inactive
same,outcome,[6],inactive
same,outcome,[7],inactive
same,outcome,[8],inactive
same,outcome,[9],inactive
same,outcome,[10],inactive
same,outcome,[11],inactive
same,outcome,[12],inactive
same,outcome,[13],inactive
same,outcome,[14],inactive
same,outcome,[15],inactive
same,outcome,[16],inactive
same,outcome,[17],inactive
CCCC(=O)C(CC)Sc1ccoc1C (stereo not given),AC50,[1],25.7 µM (active)
same,outcome,[2],inactive
same,outcome,[3],inactive
same,outcome,[4],inactive
same,outcome,[5],inactive
same,AC50,[6],26.5 µM (active)
same,outcome,[7],inactive
same,outcome,[8],inactive
same,outcome,[9],inactive
same,outcome,[10],inactive
same,outcome,[11],inactive
same,outcome,[13],inactive
same,AC50,[18],88.9 µM (active)
same,outcome,[14],inactive
same,outcome,[16],inactive
same,outcome,[17],inactive
c1ccc(Oc2ccccc2)cc1,outcome,[1],inactive
same,outcome,[2],inactive
same,outcome,[3],inactive
same,outcome,[4],inactive
same,outcome,[5],inactive
same,outcome,[6],inactive
same,outcome,[7],inactive
same,outcome,[8],inactive
same,outcome,[9],inactive
same,outcome,[10],inactive
same,outcome,[19],inactive
same,outcome,[12],inactive
same,outcome,[13],inactive
same,outcome,[14],inactive
same,outcome,[20],inactive
same,outcome,[15],inactive
same,outcome,[16],inactive
same,outcome,[17],inactive
C=CC(C)C#N (stereo not given),outcome,[1],inactive
same,outcome,[2],inactive
same,outcome,[3],inactive
same,outcome,[4],inactive
same,outcome,[5],inactive
same,outcome,[6],inactive
same,outcome,[7],inactive
same,outcome,[8],inactive
same,outcome,[9],inactive
same,outcome,[10],inactive
same,outcome,[19],inactive
same,outcome,[12],inactive
same,outcome,[13],inactive
same,outcome,[14],inactive
same,outcome,[20],inactive
same,outcome,[15],inactive
same,outcome,[16],inactive
same,outcome,[17],inactive
CC(C)CC(C)CC(O)CC(C)C (stereo not given),outcome,[1],inactive
same,outcome,[2],inactive
same,outcome,[3],inactive
same,outcome,[4],inactive
same,outcome,[5],inactive
same,outcome,[6],inactive
same,outcome,[7],inactive
same,outcome,[8],inactive
same,outcome,[9],inactive
same,outcome,[10],inactive
same,outcome,[12],inactive
same,outcome,[13],inactive
same,outcome,[14],inactive
same,outcome,[20],inactive
same,outcome,[15],inactive
same,outcome,[16],inactive
same,outcome,[17],inactive
C=CCN(CC=C)CC=C,outcome,[1],inactive
same,outcome,[2],inactive
same,outcome,[3],inactive
same,outcome,[4],inactive
same,outcome,[5],inactive
same,outcome,[6],inactive
same,outcome,[7],inactive
same,outcome,[8],inactive
same,outcome,[9],inactive
same,outcome,[10],inactive
same,outcome,[19],inactive
same,outcome,[12],inactive
same,outcome,[13],inactive
same,outcome,[14],inactive
same,outcome,[20],inactive
same,outcome,[15],inactive
same,outcome,[16],inactive
same,outcome,[17],inactive
CCCCCCCC(=O)OCC(O)CO (stereo not given),outcome,[1],inactive
same,outcome,[2],inactive
same,outcome,[3],inactive
same,outcome,[4],inactive
same,outcome,[5],inactive
same,outcome,[6],inactive
same,outcome,[7],inactive
same,outcome,[8],inactive
same,outcome,[9],inactive
same,outcome,[10],inactive
same,outcome,[11],inactive
same,outcome,[13],inactive
same,outcome,[14],inactive
same,outcome,[20],inactive
same,outcome,[15],inactive
same,outcome,[16],inactive
same,outcome,[17],inactive
OCCc1ccccc1,outcome,[1],inactive
same,outcome,[2],inactive
same,outcome,[3],inactive
same,outcome,[4],inactive
same,outcome,[5],inactive
same,outcome,[6],inactive
same,outcome,[7],inactive
same,outcome,[8],inactive
same,outcome,[9],inactive
same,outcome,[10],inactive
same,outcome,[11],inactive
same,outcome,[12],inactive
same,outcome,[13],inactive
same,outcome,[14],inactive
same,outcome,[16],inactive
same,outcome,[17],inactive
C=Cc1ccc(C(C)(C)C)cc1,outcome,[1],inactive
same,outcome,[2],inactive
same,outcome,[3],inactive
same,outcome,[4],inactive
same,outcome,[5],inactive
same,outcome,[6],inactive
same,outcome,[7],inactive
same,outcome,[8],inactive
same,AC50,[9],76.1 µM (active)
same,outcome,[10],inactive
same,outcome,[19],inactive
same,outcome,[12],inactive
same,outcome,[13],inactive
same,outcome,[14],inactive
same,outcome,[20],inactive
same,outcome,[15],inactive
same,outcome,[16],inactive
same,outcome,[17],inactive
